# “And” between values parts separate entries of the source, which are not always exact repeats. Equal entries are not always repeated. This is part of a sample that, as a whole, favours compounds with a hit. Of some 83,000 tested, about 20% had one in any assay.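 Single-dose data. Exposure time 48 hours. Values below 10 considered active.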 Values without a mark were called inactive. The source made the active and inactive calls.
# System: MDA-MB-468 breast
# Assay: NCI-60 one-dose screen, 48 h (100 = growth as untreated, 0 = no growth, -100 = all killed)
# Conditions: 10 µM unless noted
row,SMILES,growth
1,O=C(Cc1ccc(-c2ccc(OCCN3CCOCC3)cc2)cn1)NCc1ccccc1,-17% (active)
2,NC/C(=C/F)COc1ccc2nc(NCc3cccnc3)oc2c1,107%
3,CCCCCc1c(C)[nH]c(/C=C2\N=C(c3ccc[nH]3)C=C2Oc2ccc(OC)cc2)c1C,-54.8% [100 µM] (active)
4,O=S(=O)(NCCCNc1cc(-c2cn(-c3ccccc3)nc2-c2cccc(O)c2)ccn1)c1ccc(Br)cc1,-27.4% (active)
5,CN1CCN(CCCCCC(=O)Nc2nc(-c3cccc(NS(=O)(=O)c4cccc5c(N(C)C)cccc45)c3)cs2)CC1,74%
6,COc1ccc(-c2noc(N)c2-c2cc(OC)c3c(c2)OCO3)cc1,25.6%
7,COc1ccc(NC(=O)c2c(Nc3ccc(OC)cc3OC)n[nH]c2N)c(OC)c1,82.3%
8,CC(C)(O)c1cncc(-c2ccc3ncc(C#N)c(N4CCc5cc(F)c(Cl)cc54)c3c2)c1,10.2%
9,CCN(CC)c1ccc(/C=N/NC(=O)c2ccc(S(C)(=O)=O)cc2)c(O)c1,1.2% (active)
10,CN(C)CCOC(=O)Nc1ccc(Cc2ccc(NC(=O)OCCN(C)C)cc2)cc1,40.4% [100 µM]
11,Cc1ccc(/C=C(\C#N)n2nnc3cc(Cl)c(Cl)cc32)cc1,22.3%
12,CCN(CC)CCC(CNc1c2ccc(Cl)cc2nc2ccc(OC)cc12)c1ccccc1 (stereo not given),-87.1% (active)
13,C#CCOc1ccc(C(Nc2cc(Cl)ccc2Cl)c2nnnn2C2CCCCC2)cc1 (stereo not given),88.5%
14,COc1ccc(F)cc1/C=C/C(=O)/C=C(/C=C/c1cc(F)ccc1OC)OB(F)F,31.5%
15,CCN(CC)CCOc1ccc(/C(=C(/C)c2ccccc2)c2ccc(OC(C)=O)cc2)cc1,87.9%
16,CS(=O)/C(C#N)=C\C=C\c1cccc(Cl)c1 (stereo not given),3.26% (active)
17,OC(c1ccccn1)C(O)c1ccccn1 (stereo not given),113%
18,CCOc1cccc2c(NC(C)CCCN(CC)CC)c(C)cnc12 (stereo not given),92.9%
19,C=C(C)[C@@H]1CC[C@]2(C)[C@H](CC(=O)N[C@H]3[C@@H]4C[C@](C)(C(=O)OC)CC[C@]4(C)CC[C@]32C)[C@@]1(C)CCC#N,83.3%
20,Cc1ccc2c(C)c3c(ccc4ccccc43)c[n+]2c1,-42.1% (active)
21,N#Cc1c(-c2ccc(Cl)cc2)nc(NCCO)[nH]c1=O,119%
22,CN(C)CCCNc1nn2c(=O)c3ccccc3nc2c2ccccc12,53.4%

row,SMILES,growth
1,Cc1cccc(CN(Nc2ccccc2)c2ccccc2)n1,94.9%
2,Nc1cc(-c2nc3sccn3c2-c2ccnc(NCCCNS(=O)(=O)c3ccc(F)cc3)n2)ccc1F,41.7%
3,CCn1cc(-c2cc(-c3ccc(Cl)cc3)nc(N)n2)c(-c2ccc(Br)cc2)n1,72.7%
4,Cc1nc(Nc2cccnc2)sc1C(=O)/C=C/c1ccc(Cl)cc1,11.8%
5,COc1ccc(C(=O)NC(=O)Nc2cc3c(cc2F)/C(=C/c2[nH]c(C)c(CCC(=O)O)c2C)C(=O)N3)c(F)c1,50.4%
6,COc1ccc(C2CC(c3cc(OC)c(OC)c(OC)c3)=NN2C(C)=O)cc1OCC(=O)Nc1nc2ccc(C(F)(F)F)cc2s1 (stereo not given),84.1%
7,O=C(O)c1occ(Cl)c1Cl,107%
8,CN(C)c1ccc(/C=N/N=C(N)N)cc1,33%
9,CC(C)C(=O)c1ccc(Cl)s1,91.6%
10,N=C(N)c1ccc(-c2ccc(-c3cc(Cl)cc(Cl)c3)s2)s1,-63.4% (active)
11,CCc1cccc(Sc2cc(C(=O)N3Cc4ccc(OCCN(C)C)cc4C3)ccc2O)c1,30.6%
12,CCN(CC)CCOc1ccc(C(=C(C)c2ccc(OC)cc2)c2ccc(OCCN(CC)CC)cc2)cc1,-70.1% (active)
13,CCCCCCCCCCCCCCCCC(C(=O)O)C(O)(CC(=O)O)C(=O)O (stereo not given),102%
14,CC(C)(C)c1cc(O)c(C(C)(C)C)cc1O,66.2%
15,Cc1ccc(-c2nc3nc(-c4ccccc4)nc(N4CCN(S(=O)(=O)c5ccccc5)CC4)c3o2)cc1,101%
16,Nc1nc2ccccc2c2c(=O)c3cccc(Cl)c3sc12,-0.88% (active)
17,FC(F)c1nc2ccccc2n1-c1nc(N2CCOCC2)nc(N2CCOCC2)n1,-43.2% (active)
18,C=CCN1C=CC(=O)[C@H](O[Si](C)(C)C(C)(C)C)[C@@H]1/C=C/c1ccccc1,-72.9% [100 µM] (active)
19,CCNCc1ccncc1,96.9%
20,O=C(NO)c1ccc(CNc2cccc3nc(C4CC4)n(-c4ccccc4)c(=O)c23)cc1,22.3%
21,CCOc1nc(-c2ccccc2)cc2c(O)c(C(=O)N/N=C/c3ccc(N(C)C)cc3)[nH]c(=O)c12,158%
22,Nc1c(C(=O)Nc2ccnc3ccccc23)sc2nc3c(cc12)CN(Cc1ccccc1)CC3,44%

row,SMILES,growth
1,O=C1CC23OC(C(O)c4ccccc4N12)C1C(c2ccccc2)=NOC13 (stereo not given),40.9%
2,C=C(C)[C@@H]1CC[C@]2(COC(C)=O)CC[C@]3(C)[C@H](CC[C@@H]4[C@@]5(C)CCCN(C(C)=O)C(C)(C)[C@@H]5CC[C@]43C)[C@@H]12,-49.5% (active)
3,C(CCCC1=NCCO1)CCCC1=NCCO1,95%
4,N#Cc1c(N)n2c(nc1=Nc1ccc(Cl)cc1)sc1cc(Cl)ccc12,22.5%
5,O=C1/C(=C/c2ccc([N+](=O)[O-])o2)Oc2ccc(Br)cc21,65.3%
6,COC1=C(C)C(=O)N2[C@@H]1[C@H](c1ccccc1)OC21C=CC(=O)C=C1,-20.4% (active)
7,COc1ccc(-c2cc(/C=C/C(=O)c3ccc(OC)c(OC)c3)[nH]n2)cc1,21.4%
8,CCCCN=C(N)c1ccc(OCCSCCOc2ccc(C(N)=NCCCC)cc2)cc1,38.9%
9,O=c1[nH]nnc2cc(Cl)ccc12,104%
10,O=C(N/N=C/c1cc(Cl)ccc1O)C(=O)N/N=C/c1cc(Cl)ccc1O,61.3%
11,Cc1cc(NCc2cc(Nc3ccnc4cc(Cl)ccc34)ccc2F)nc(N2CCCC2)n1,-35.4% (active)
12,CCN1CCN(C(=O)[C@]23CCC(C)(C)C[C@H]2C2=CC[C@@H]4[C@@]5(C)CC/C(=N/O)C(C)(C)[C@@H]5CC[C@@]4(C)[C@]2(C)CC3)CC1,47%
13,CCCCCCOc1ccc(/C=N/Nc2cc(C)nc3ccc(Br)cc23)cc1,-78.6% (active)
14,O=C(/C=C/c1ccc(C(F)(F)F)cc1)c1ccc(Nc2nc(NCCO)nc(NCCO)n2)cc1,19.9%
15,O=C(/C=C/C=C/c1c(C2CC2)nc2ccccc2c1-c1ccc(F)cc1)c1cccs1,4.94% (active)
16,CC1=NN(c2ccccc2Cl)C(=O)/C1=C\c1cn(S(=O)(=O)c2ccc(C)cc2)c2ccccc12,119%
17,COc1ccc(-c2cc(C(=O)Nc3ccc(C)cc3)nc3[nH]c(=O)sc23)cc1,66.6%
18,N#Cc1ccc(Oc2ccc3ccc(=O)oc3c2)cc1,93.4%
19,Nc1nc(N)c2cc(Sc3ccc(Cl)cc3)ccc2n1,18.7%
20,COc1cc2oc(-c3cccc(C(=O)Nc4ccc(C#N)cc4)c3)cc(=O)c2c(O)c1OC,77.3%
21,Cc1cccc2sc(/N=C(\N)C(Cl)(Cl)Cl)nc12,110%
22,Clc1ccc(-c2nnc(COc3ccc(C4=NNC(c5ccco5)C4)cc3)o2)cc1 (stereo not given),9.43% (active)

row,SMILES,growth
1,O=C1CSC(c2ccccc2O)N1c1nnc(Cn2ccnc2)o1 (stereo not given),59.1%
2,N#C/C(=C\c1ccccn1)c1nc2cc(Cl)ccc2s1,55.5%
3,COc1ccc(S(=O)(=O)N2CCCCCC2)cc1NC(=O)c1[nH]c(C)c2c1CCCCC2=O,4% (active)
4,CS(=O)(=O)c1ccc(-n2cc(/C=C/C(=O)c3ccc(NC(=O)CO[N+](=O)[O-])cc3)c(-c3ccc(Cl)cc3)n2)cc1,94.1%
5,O=C(/C=C\c1ccc(O)cc1)c1ccccc1,97.4%
6,O=c1[nH]c2ccccc2cc1CSc1ccccc1Nc1nccc(-c2ccc(C(F)(F)F)cc2)n1,47.6%
7,CCC1CN2C(=N1)c1ccccc1-c1cc(Cl)ccc12 (stereo not given),-7.75% (active)
8,CCN1C2CCC1/C(=C\c1ccc(F)cc1)C(=O)/C2=C/c1ccc(F)cc1,11.1%
9,CC[C@@H](C)OC(=O)c1nn(C(C)=O)c2ccccc12,82.4%
10,COc1ccc(/C=C/C(=O)c2cc(OC)c(OC)c(OC)c2)cc1OCc1cn(Cc2ccc(F)cc2)nn1,25.2%
11,COc1ccc(-c2ccc(-c3ccc(-c4ccc(C(=N)N)cc4)s3)s2)cc1OC,-71.4% (active)
12,CCCC(C)OCC(=O)O (stereo not given),92.1%
13,COc1ccc(-c2cc(=O)c3c(O)cc(O)cc3o2)cc1,121% and 96.2%
14,CC1(C)OC(=O)C(=Cc2ccccc2Br)C(=O)O1,98.2%
15,CCn1cnc(C[C@H](NC(=O)[C@@H](NC(=O)Nc2cc(C(F)(F)F)cc(C(F)(F)F)c2)C(C)C)C(=O)OC)c1,-81.1% [100 µM] (active)
16,COc1cccc(C(=O)Nc2cccc(C#Cc3cccc4[nH]nc(N)c34)c2)c1,24.5%
17,COc1ccc(/C=C/C(c2cc(OC)c(OC)c(OC)c2)n2cncn2)cc1O (stereo not given),8.27% (active)
18,Fc1ccc2c(CN3CCO[C@H](COc4cccc(Cl)c4)C3)c[nH]c2c1,-38.7% (active)
19,Cc1nc(Nc2ncc(C(=O)Nc3c(C)cccc3Cl)s2)cc(N2CCN(CCO)CC2)n1,-4.35% (active) and -2.22% (active)

# Source: PubChem BioAssay (NCI)
